Inconclusive results are not listed. Entries that show only a call come without a potency. A number with no mark means an inactive call. The source made the active and inactive calls. Calls come from the whole dose curve; as a rule, active = well fitted curve in the direction sought with a large enough effect; inconclusive = small, poorly fitted or top-dose-only effect, or another doubt; inactive = no such curve, though single readings can be large; an effect the other way counts as inactive or inconclusive.
Columns and labels:
[1] = tested on: HaCat; test: Cytotoxic Profiling of Annotated Libraries Using Quantitative High-Throughput Screening (AID 1296008); details: Five cell lines viability, CellTiter-Glo ATP luminescence, 48-72 h; max response: hits give low values; note: nearly all actives have a fitted effect of over 60% in size
Method in brief: (§1)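 Cells exposed to compounds for 48 or 72 hr at 37 degrees Celsius. Viability read as ATP-coupled luminescence with CellTiter-Glo after 10 min at room temperature.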

[2] = tested on: KB-3-1; test: as above; details: Five cell lines viability, CellTiter-Glo ATP luminescence, 48-72 h; max response: hits give low values
Method in brief: as §1

[3] = tested on: NIH3T3; test: as above; details: Five cell lines viability, CellTiter-Glo ATP luminescence, 48-72 h; max response: hits give low values
Method in brief: as §1

[4] = tested on: CASKI; test: Primary qHTS to identify gynecologic anti-cancer compounds using libraries of approved drugs and bioactive compounds (AID 1345084); details: Gynecologic cancer cell panel viability, ATPlite luminescence, 48 h; series mostly up to 57.5 µM; note: nearly all actives have a fitted effect of over 55% in size
Method in brief: (§2)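 Cells, 1,000 per well, plated 16 h, then exposed 48 h at 37 C to compounds. Viability by ATPlite luminescence after 15 min at room temperature.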

[5] = tested on: Es-2; test: as above; details: Gynecologic cancer cell panel viability, ATPlite luminescence, 48 h; series mostly up to 57.5 µM
Method in brief: as §2

[6] = tested on: HeLa; test: as above; details: Gynecologic cancer cell panel viability, ATPlite luminescence, 48 h; series mostly up to 57.5 µM
Method in brief: as §2

[7] = tested on: JEG-3; test: as above; details: Gynecologic cancer cell panel viability, ATPlite luminescence, 48 h; series mostly up to 57.5 µM
Method in brief: as §2

[8] = tested on: HACAT; test: qHTS assay to identify novel small-molecules to repurpose for Merkel cell carcinoma treatment (AID 1296009); details: MCC and control cell lines, CellTiter-Glo viability, 72 h; series mostly up to 44.8 µM; note: nearly all actives have a fitted effect of over 60% in size
Method in brief: (§3)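 Dose-response viability screen; 72 hr exposure at 37 degree celsius; CellTiter-Glo added, 10 min room temperature, luminescence read; RLUs scaled between no-cell and DMSO wells.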

[9] = tested on: MKL-1; test: as above; details: MCC and control cell lines, CellTiter-Glo viability, 72 h; series mostly up to 46 µM
Method in brief: as §3

[10] = tested on: MKL-2; test: as above; details: MCC and control cell lines, CellTiter-Glo viability, 72 h; series mostly up to 46 µM
Method in brief: as §3

[11] = tested on: UISO; test: as above; details: MCC and control cell lines, CellTiter-Glo viability, 72 h; series mostly up to 46 µM
Method in brief: as §3

[12] = tested on: WaGa; test: as above; details: MCC and control cell lines, CellTiter-Glo viability, 72 h; series mostly up to 46 µM
Method in brief: as §3

[13] = tested on: Hek293T; test: Primary qHTS to identify gynecologic anti-cancer compounds using libraries of approved drugs and bioactive compounds (AID 1345084); details: Gynecologic cancer cell panel viability, ATPlite luminescence, 48 h, control line for the selectivity index; series mostly up to 57.5 µM; note: nearly all actives have a fitted effect of over 55% in size
Method in brief: as §2

[14] = tested on: HEK293T; test: qHTS assay to identify novel small-molecules to repurpose for Merkel cell carcinoma treatment (AID 1296009); details: MCC and control cell lines, CellTiter-Glo viability, 72 h; at 44.8 µM (top of the series) unless noted; note: nearly all actives have a fitted effect of over 60% in size
Method in brief: as §3

[15] = tested on: C33A; test: Primary qHTS to identify gynecologic anti-cancer compounds using libraries of approved drugs and bioactive compounds (AID 1345084); details: Gynecologic cancer cell panel viability, ATPlite luminescence, 48 h; series mostly up to 57.5 µM; note: nearly all actives have a fitted effect of over 55% in size
Method in brief: as §2

[16] = tested on: CAOV3; test: as above; details: Gynecologic cancer cell panel viability, ATPlite luminescence, 48 h; series mostly up to 57.5 µM
Method in brief: as §2

[17] = tested on: OV90; test: as above; details: Gynecologic cancer cell panel viability, ATPlite luminescence, 48 h; series mostly up to 57.5 µM
Method in brief: as §2
Potency is the fitted concentration of half-maximal effect.

With `COc1cccc(Nc2ncnn3ccc(CN4CC[C@@H](N)[C@H](O)C4)c23)c1` as the molecule, how does the Potency [1] read?
Its Potency is 0.0058 µM (active).

What about the max response [2] of the same molecule?
The max response was -14.7%.

What about the Potency [3] of the same molecule?
The Potency was 0.517 µM (active).

What about the Potency [4] of the same molecule?
The Potency was “inactive”.

What about the Potency [5] of the same molecule?
Its Potency is “inactive”.

And the Potency [6]?
Its Potency is “inactive”.

What about the Potency [7] of the same molecule?
The Potency was “inactive”.

With `Cc1ccc(N)cc1O` as the molecule, how does the outcome [1] read?
The outcome was “inactive”.

What about the max response [2] of the same molecule?
The max response was -6.12%.

What about the Potency [8] of the same molecule?
Its Potency is “inactive”.

What about the Potency [9] of the same molecule?
The Potency was 6.11 µM (active).

What about the Potency [10] of the same molecule?
Its Potency is 6.11 µM (active).

What about the Potency [11] of the same molecule?
The Potency was 24.3 µM (active).

What about the Potency [12] of the same molecule?
Its Potency is 6.11 µM (active).

What about the Potency [5] of the same molecule?
The Potency was “inactive”.

What about the Potency [6] of the same molecule?
The Potency was “inactive”.

What about the Potency [13] of the same molecule?
Its Potency is “inactive”.

How did the outcome [1] turn out when `CCNC(=O)Nc1ncc(-c2cc(-c3c(C)cc(OC)cc3C)nc(-c3cnccn3)n2)s1` was run?
The outcome was “inactive”.

And the max response [2]?
The max response was 1.64%.

And the Potency [8]?
Its Potency is “inactive”.

What about the outcome [14] of the same molecule?
The outcome was “inactive”.

And the Potency [15]?
Its Potency is “inactive”.

And the Potency [16]?
Its Potency is “inactive”.

And the Potency [4]?
The Potency was “inactive”.

What about the Potency [5] of the same molecule?
Its Potency is “inactive”.

What about the Potency [6] of the same molecule?
Its Potency is “inactive”.

What about the Potency [13] of the same molecule?
Its Potency is “inactive”.

And the Potency [7]?
The Potency was “inactive”.

What about the Potency [17] of the same molecule?
Its Potency is “inactive”.

What does the source list for `CCCCC1CCN(CCCC(=O)c2ccccc2C)CC1`?
max response [1]: -61.6%; max response [2]: -21.4%; max response [3]: -22.9%; Potency [5]: inactive; Potency [6]: inactive

`COC(=O)N1CCC(n2ncc3c(N4CCOCC4)nc(-c4ccc(NC(=O)Nc5ccc(CO)cc5)cc4)nc32)CC1` was tested. Which Potency [1] did it give?
The Potency was 3.66 µM (active).

And the Potency [2]?
Its Potency is 0.231 µM (active).

And the Potency [3]?
Its Potency is 1.46 µM (active).

And the Potency [4]?
Its Potency is 1.12 µM (active).

What about the Potency [5] of the same molecule?
The Potency was 1 µM (active).

What about the Potency [6] of the same molecule?
The Potency was 2.51 µM (active).

What about the Potency [13] of the same molecule?
Its Potency is 0.282 µM (active).

What about the Potency [7] of the same molecule?
The Potency was 15.8 µM (active).

And the Potency [17]?
The Potency was 0.794 µM (active).

With `CCn1c(=O)c(-c2ccn[nH]2)cc2c(C)nc(N)nc21` as the molecule, how does the Potency [1] read?
Its Potency is 2.59 µM (active).

What about the Potency [2] of the same molecule?
The Potency was 7.31 µM (active).

What about the Potency [3] of the same molecule?
Its Potency is 1.84 µM (active).

And the Potency [4]?
Its Potency is 15.8 µM (active).

What about the Potency [6] of the same molecule?
Its Potency is 8.91 µM (active).

And the Potency [13]?
The Potency was 8.91 µM (active).

What about the Potency [7] of the same molecule?
Its Potency is “inactive”.

What about the Potency [17] of the same molecule?
The Potency was 14.1 µM (active).

What does the source list for `NCCCNc1ccc(Nc2nccc(Nc3cc(C4CC4)[nH]n3)n2)cc1`?
Potency [1]: 4.61 µM (active); Potency [2]: 0.82 µM (active); Potency [3]: 5.8 µM (active); Potency [4]: 3.98 µM (active); Potency [5]: 2.24 µM (active); Potency [6]: 4.47 µM (active); Potency [13]: 1.41 µM (active); Potency [7]: inactive; Potency [17]: 8.91 µM (active)

How did the outcome [1] turn out when `COC1/C=C/C(C)(O)C(SCC(N)C(=O)O)CC(=O)OC(C)C(C)CC/C=C/1C` (stereo not given) was run?
The outcome was “inactive”.

And the max response [2]?
Its max response is 0.268%.

What about the Potency [8] of the same molecule?
The Potency was “inactive”.

What about the outcome [14] of the same molecule?
Its outcome is “inactive [at 17.4 µM]”.

What about the Potency [15] of the same molecule?
The Potency was “inactive”.

And the Potency [16]?
Its Potency is “inactive”.

What about the Potency [4] of the same molecule?
Its Potency is “inactive”.

And the Potency [5]?
Its Potency is “inactive”.

What about the Potency [6] of the same molecule?
Its Potency is “inactive”.

And the Potency [13]?
Its Potency is “inactive”.

What about the Potency [7] of the same molecule?
Its Potency is “inactive”.

What about the Potency [17] of the same molecule?
Its Potency is “inactive”.

`COc1ccc(N(C)c2nc(C)nc3ccccc23)cc1` was tested. Which outcome [1] did it give?
The outcome was “inactive”.

And the Potency [2]?
Its Potency is 0.0052 µM (active).

What about the Potency [8] of the same molecule?
Its Potency is “inactive”.

`Cc1ccc(-c2c(C(=O)CF)n(CCCO)c3ncnc(N)c23)cc1` was tested. Which max response [1] did it give?
Its max response is 4.6%.

And the max response [2]?
Its max response is 4.56%.

What about the outcome [14] of the same molecule?
Its outcome is “inactive”.

What about the Potency [15] of the same molecule?
The Potency was “inactive”.

And the Potency [4]?
Its Potency is “inactive”.

What about the Potency [5] of the same molecule?
The Potency was “inactive”.

What about the Potency [6] of the same molecule?
The Potency was “inactive”.

And the Potency [13]?
The Potency was “inactive”.

And the Potency [7]?
Its Potency is “inactive”.

What about the Potency [17] of the same molecule?
Its Potency is “inactive”.

How did the max response [1] turn out when `C[C@@H]1O[C@@H](O[C@H]2[C@H](O)[C@@H](O)[C@H](O[C@H]3[C@H](O[C@H]4CC[C@@]5(C)C(=CC[C@@H]6C5CC[C@]5(C)[C@@H]7[C@H](C[C@@H]65)O[C@]5(CC[C@@](C)(CO[C@@H]6O[C@H](CO)[C@@H](O)[C@H](O)[C@H]6O)O5)[C@H]7C)C4)O[C@H](CO)[C@@H](O)[C@@H]3O)O[C@@H]2CO)[C@H](O)[C@H](O)[C@H]1O` (stereo not given in full) was run?
The max response was -8.19%.

What about the Potency [2] of the same molecule?
Its Potency is 0.778 µM (active).

And the activity change, negative = cytotoxicity [15]?
The activity change, negative = cytotoxicity was 1.06% [at 11.6 µM].

What about the activity change, negative = cytotoxicity [16] of the same molecule?
Its activity change, negative = cytotoxicity is -9.22% [at 11.6 µM].

And the activity change, negative = cytotoxicity [4]?
Its activity change, negative = cytotoxicity is 21.1% [at 11.6 µM].

What about the activity change, negative = cytotoxicity [5] of the same molecule?
The activity change, negative = cytotoxicity was 3.9% [at 11.6 µM].

What about the activity change, negative = cytotoxicity [6] of the same molecule?
Its activity change, negative = cytotoxicity is 6.34% [at 11.6 µM].

And the activity change, negative = cytotoxicity [13]?
The activity change, negative = cytotoxicity was -9.56% [at 11.6 µM].

What about the activity change, negative = cytotoxicity [7] of the same molecule?
The activity change, negative = cytotoxicity was 4.71% [at 11.6 µM].

And the activity change, negative = cytotoxicity [17]?
The activity change, negative = cytotoxicity was 5.27% [at 11.6 µM].

Which results are given for `N#Cc1ccc2[nH]cc(CCCCN3CCN(c4ccc5oc(C(N)=O)cc5c4)CC3)c2c1`?
max response [1]: -11.5%; max response [2]: -15.8%; Potency [15]: inactive; Potency [16]: inactive; Potency [4]: inactive; Potency [5]: inactive; Potency [6]: inactive; Potency [13]: inactive; Potency [7]: inactive; Potency [17]: inactive

Which results are given for `CC(=O)C12OC(C)(C)OC1CC1C3CCC4=CC(=O)C=CC4(C)C3(F)C(O)CC12C` (stereo not given)?
max response [1]: -3.19%; outcome [2]: inactive; Potency [15]: inactive; Potency [16]: inactive; Potency [4]: inactive; Potency [5]: inactive; Potency [6]: inactive; Potency [13]: inactive; Potency [7]: inactive; Potency [17]: inactive

Source: PubChem BioAssay (NCATS)
